Hits are enriched below; roughly 4.1% of the tested compounds scored in any of these assays.
Gli-Sufu block: Gli-Sufu pathway antagonism; Sufu-KO-LIGHT fibroblasts, Gli luciferase reporter luminescence; inhibition, % at 5 µM; 0.74% of 340,000 active; AID 588413;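 active = inhibition above about 55%, limit read from the data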
697 NFkB inh: inhibitors of the PMA/ionomycin-induced NF-kB reporter in 697 B cells | 697 B-cell NF-kB luciferase reporter, 16 h | inhibition, % at 4 µM | 0.33% of 330,000 active; in the data active = inhibition above about 35%
aSyn UTR inh: 5' untranslated region of α-synuclein, MLPCN primary screen; AID 1813; alpha-synuclein 5'UTR reporter, inhibitor activity; 0.82% of 300,000 active; inhibition, % (tested at 7.5 µM); in the data active = inhibition above about 60%;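 note: H4 neuroglioblastoma cells stably carrying SNCA 5'UTR luciferase fusion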
Jurkat NFkB inh: lowers PMA/ionomycin-induced NF-kB signal in Jurkat cells | PMA/ionomycin-induced NF-kB luciferase reporter, luminescence | inhibition, % at 4 µM | 0.53% of 330,000 active | AID 435003; in the data active = inhibition above about 50%
Mdm2 MdmX PPI: human Mdm2/MdmX binding inhibition | O15151+Q00987 | SaOS-2 split-luciferase Mdm2/MdmX complementation, luminescence | inhibition, % at 8 µM | 3% of 330,000 active | AID 485346;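 active = inhibition of at least 50% at 8 µM in the primary screen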
KLF5 inhibitor: inhibitors of KLF5 expression | DLD-1 KLF5 promoter-luciferase reporter, luminescence | AID 1700 | inhibition, % at 5 µM | 0.23% of 290,000 active;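 active = inhibition above a per-plate limit of that plate's mean compound inhibition plus 3 SD, cut at about 60% in these data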;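 note: higher means less KLF5 promoter-driven luciferase light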
Each line names hits and unclear results; the compound was inactive in the other large screens.

CCCCN(CC)Cc1c(O)ccc2c3c(c(=O)oc12)CCC3	none
Cc1cc(=O)oc2cc(OC(C)C(=O)NC3(C#N)CCCCC3)ccc12 (stereo not given)	none (no result: aSyn UTR inh, KLF5 inhibitor)
COC(=O)C1(C)CCC(C(=O)Nc2ccccc2)C1(C)C (stereo not given)	aSyn UTR inh 62 (no result: KLF5 inhibitor)
O=C(COc1ccccc1)Nc1nnc(S(=O)(=O)N2CCCCCC2)s1	none
Cc1cc(C(=O)Nc2ccc(F)cc2C)n(-c2ccccc2)n1	none
NC1=C(Br)C(=O)c2ccccc2C1=O	aSyn UTR inh 65
CC1CC(=O)NN=C1c1ccc(NCCO)c([N+](=O)[O-])c1 (stereo not given)	aSyn UTR inh 76
CC1(C)CC(=O)C2=C(C1)N=C1SCCC(=O)N1C2c1cccc([N+](=O)[O-])c1 (stereo not given)	none
CCOC(=O)c1ccc(NC(=O)N2CCN(c3cccc(OC)c3)CC2)cc1	none
O=C(N/N=C/c1cc([N+](=O)[O-])ccc1Cl)c1cnccn1	aSyn UTR inh 81.1
COc1ccc(C)cc1NC(=O)CNC(c1ccccc1)c1ccc(C)cc1 (stereo not given)	aSyn UTR inh 103
Cc1cccc(NC(=O)Nc2cccc(C#N)c2)n1	none
Cc1ccc(-n2ncc(C(=O)Nc3cc(Cl)cc(Cl)c3)c2C2CCNCC2)cc1C	aSyn UTR inh 93 (no result: 697 NFkB inh, Jurkat NFkB inh, Mdm2 MdmX PPI)
CCCCn1c(N)c(N(CC(C)C)C(=O)c2cc3ccccc3cc2OC)c(=O)[nH]c1=O	none (no result: 697 NFkB inh, aSyn UTR inh, Jurkat NFkB inh, Mdm2 MdmX PPI, KLF5 inhibitor)
CC1=[N+](C)c2c(ccc3cccnc23)C1(C)C	Gli-Sufu block 87.1 (no result: 697 NFkB inh, aSyn UTR inh, Jurkat NFkB inh, Mdm2 MdmX PPI)
COc1ccc(OC)c(S(=O)(=O)NCCCN2CCCC2=O)c1	none
Cc1cccc(Nc2nc(NCc3ccco3)c3ccccc3n2)c1	Gli-Sufu block 82 (no result: 697 NFkB inh, Jurkat NFkB inh, Mdm2 MdmX PPI)
Cc1cc(C)cc(NC(=O)/C=C/c2ccc([N+](=O)[O-])s2)c1	none (no result: 697 NFkB inh, Jurkat NFkB inh, Mdm2 MdmX PPI)
COc1cc(C)c(C(C)C)cc1S(=O)(=O)n1cnc(C)c1	aSyn UTR inh 64.3
CCOC(=O)c1c(C)[nH]c(C(=O)N/N=C\c2ccccc2O)c1C	aSyn UTR inh 87 (no result: 697 NFkB inh, Jurkat NFkB inh, Mdm2 MdmX PPI)
CCOC(=O)C1=NN(C(=O)c2cccc(Br)c2)C(O)(C(C)(C)C)C1 (stereo not given)	aSyn UTR inh 105 (no result: Gli-Sufu block)
CC(=O)NC12CC3CC(C1)CC(C(=O)N1CCN(S(=O)(=O)c4ccccc4C#N)CC1)(C3)C2	none (no result: 697 NFkB inh, aSyn UTR inh, Jurkat NFkB inh, Mdm2 MdmX PPI, KLF5 inhibitor)
Cc1ccccc1C(=O)N/N=C/c1ccc([N+](=O)[O-])s1	aSyn UTR inh 93.4
Cc1cc(=O)oc2cc(OCC(=O)NC3CCCCC3)ccc12	none
CN(C)/C=C/C(=O)c1ccc([N+](=O)[O-])c(CS(=O)(=O)c2ccc(Cl)cc2)c1	none
Cc1cc(C)n2nc(SCc3cccc(S(=O)(=O)N(C)C)c3)nc2n1	none
COc1ccc(C2C(C#N)=C(N)N(c3ccccc3C#N)C3=C2C(=O)CCC3)cc1CN1CCCC1 (stereo not given)	none
N#CCC(=O)N/N=C/c1cc(-c2ccccc2)n(-c2ccc(Cl)cc2)c1-c1ccccc1	none
O=C(O)c1ccc2c3c(ncnc13)-c1ccccc1C2=O	aSyn UTR inh 106.6
CNc1nc(Nc2ccc(C)c(Cl)c2)c2cnn(C)c2n1	none
C=CC(=O)Nc1cccc(Nc2nc(N[C@H]3CC[C@H](N(C)C)CC3)nc3c2ncn3C(C)C)c1	Gli-Sufu block 76 (no result: 697 NFkB inh, aSyn UTR inh, Jurkat NFkB inh, Mdm2 MdmX PPI, KLF5 inhibitor)
O=[N+]([O-])c1cccc(C2(O)COc3ccccc3O2)c1 (stereo not given)	none
O=C(N/N=C/c1ccc(Br)s1)c1cccc([N+](=O)[O-])c1	aSyn UTR inh 69.8
C=CCNC(=O)/C(=C/c1cccc([N+](=O)[O-])c1)NC(=O)c1ccco1	none
O=C(c1ccc2[nH]c(=O)c(=O)[nH]c2c1)N1CCc2ccccc2C1	none
Cc1cc(C(=O)N/N=C/c2cc(N=Nc3ccccc3)ccc2O)n[nH]1	aSyn UTR inh 65.5 (no result: 697 NFkB inh, Jurkat NFkB inh, Mdm2 MdmX PPI)
CCc1c(C)c(C#N)c2nc3ccccc3n2c1Cl	aSyn UTR inh 105.3 (no result: Gli-Sufu block, 697 NFkB inh, Jurkat NFkB inh, Mdm2 MdmX PPI)
NC(=S)n1[nH]c(-c2ccc([N+](=O)[O-])cc2)c(N=Nc2ccc(Cl)cc2)c1=O	Gli-Sufu block 60 (no result: 697 NFkB inh, aSyn UTR inh, Jurkat NFkB inh, Mdm2 MdmX PPI)
COc1cc2c(cc1OC)-c1cc(NC3CCCCCCC3)nc(=O)n1CC2	aSyn UTR inh 70.0
O=C(c1ccco1)c1coc2c1cc(O)c1ccccc12	none
CC(C)CC(=O)Nc1ccc(C(=O)COC(=O)C2CCC2)cc1	none
O=C(O)c1ccc(Nc2nc3ccc(Cl)cc3[nH]2)cc1	none
CCCCCCCOC(=O)C[N+](C)(C)CCOC1CC2CCC1(C)C2(C)C (stereo not given)	Gli-Sufu block 81.6 (no result: 697 NFkB inh, Jurkat NFkB inh, Mdm2 MdmX PPI)
COc1ccc(-n2c(SC(C)C(=O)Nc3ncc(Cl)cc3Cl)nc3ccccc32)cc1 (stereo not given)	aSyn UTR inh 77 (no result: 697 NFkB inh, Jurkat NFkB inh, Mdm2 MdmX PPI)
COc1ccc(-c2nc3ccccc3s2)cc1O	aSyn UTR inh 85
Cc1cccc(NC(=O)CSCC(=O)Nc2ccccc2C(=O)NC2CC2)c1	none (no result: KLF5 inhibitor)
CCCCCCCC/C=C\CCCCCCCC(=O)NCCO	none (no result: aSyn UTR inh, KLF5 inhibitor)
Cc1ccccc1NC(=O)/C=C/c1ccc([N+](=O)[O-])s1	Gli-Sufu block 78.9 (no result: 697 NFkB inh, Jurkat NFkB inh, Mdm2 MdmX PPI)
NC(=O)c1cc2c3ccccc3ccn2c1-c1ccccc1	aSyn UTR inh 113 (no result: 697 NFkB inh, Jurkat NFkB inh, Mdm2 MdmX PPI)
Cc1cc(=O)oc2cc(OCCCC[n+]3ccccc3)ccc12	none
CN(CC(=O)Nc1ccc(OC(F)(F)F)cc1)C(=O)Cc1cccs1	none (no result: aSyn UTR inh, KLF5 inhibitor)
CCOC(=O)c1c(NC(=O)CC(C)C)sc(C(C)=O)c1C	none
Cc1coc2c(C)c3oc(=O)c(CCC(=O)N4CCC(C(=O)NCCCC(=O)O)(c5ccccc5)CC4)c(C)c3cc12	none
Cc1cccc(-n2ncc3c2CCCC3NC(=O)C2(C(N)=O)CC2)c1C (stereo not given)	Gli-Sufu block 63
COc1ccc(N=C2C(=Nc3ccc(OC)cc3)N(c3ccccc3)C(=S)N2C(=O)c2ccc(Cl)cc2)cc1	none
Cc1cccc2cc(/C=C/C(=O)c3ccco3)c(Cl)nc12	none
C/C(=N\NC(=O)c1cccc2ccccc12)c1cccs1	none
Cc1ccc(-c2nc(CS(=O)(=O)CC(=O)Nc3cc(F)ccc3F)c(C)o2)cc1	none
Cc1csc2ncnc(N3CCN(S(=O)(=O)c4cccc(C(F)(F)F)c4)CC3)c12	Gli-Sufu block 67.7
FC(F)Sc1ccc(NC(=S)NC2CCCCC2)cc1	none
CCCCc1ccc(-c2nc(-c3ccncc3)no2)cc1	aSyn UTR inh 91
Cc1ccc(NC2=C(Cl)C(=O)OC2OC(C)C)c(C)c1 (stereo not given)	aSyn UTR inh 69
COc1ccc(C)cc1Nc1n[n+](-c2ccccc2)c(-c2ccc(N(C)C)cc2)s1	Gli-Sufu block 61
COc1ccc(Cl)c(Cn2c(NCc3ccco3)nc3c2c(=O)n(C)c(=O)n3C)c1	Gli-Sufu block 70 (no result: aSyn UTR inh)
O=C(NNC1=Nc2ccccc2SC1)c1ccc(Cl)cc1	aSyn UTR inh 96

Screens: PubChem, several laboratories
